Measurements from PubChem BioAssay (NCI).
The panel holds about 79,000 compounds, 15% with a hit somewhere; the sample as a whole holds those more often. Unmarked numbers belong to inactive results. The source made the active and inactive calls. Cut-off read from the data, not from the text of the source: active = growth inhibition above about 70%; inactive = the rest.

Experiments:
[1] = NCI Yeast Anticancer Drug Screen. Data for the rad50 strain (AID 155);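 note: 0% = growth of vehicle-only cultures of the same strain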; conditions: S. cerevisiae rad50 strain growth inhibition, stronger effect = higher value
Outline: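 Genetically altered yeast (DNA repair pathway); compound treatment; growth inhibition vs vehicle ctrl.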

[2] = NCI Yeast Anticancer Drug Screen. Data for the mec2-1 strain (AID 157); conditions: S. cerevisiae mec2-1 strain, stronger effect = higher value
Outline: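 Strain: mec2-1 (DNA repair/cell cycle alteration). Compound exposure, then growth measured; inhibition expressed relative to vehicle.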

[3] = NCI Yeast Anticancer Drug Screen. Data for the sgs1 mgt1 strain (AID 161);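 note: 0% = growth of cultures given vehicle only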; conditions: S. cerevisiae sgs1 mgt1 strain, stronger effect = higher value
Outline: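 Test agents were incubated with a DNA-repair-mutant yeast strain. Growth was then read and compared against vehicle-treated controls.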

[4] = NCI Yeast Anticancer Drug Screen. Data for the cln2 rad14 strain (AID 165);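 note: 0% = growth equal to vehicle treated cultures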; conditions: S. cerevisiae cln2 rad14 strain, stronger effect = higher value
Outline: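 Compounds are applied to the cln2 rad14 yeast strain, and growth is then compared with that of vehicle-treated cultures to give inhibition.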

[5] = NCI Yeast Anticancer Drug Screen. Data for the bub3 strain (AID 167); conditions: S. cerevisiae bub3 mutant strain, stronger effect = higher value
Outline: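 Yeast carrying a defined mutation is treated with each compound, and growth is compared with that of vehicle-exposed cells to give inhibition.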

[6] = NCI Yeast Anticancer Drug Screen. Data for the mlh1 rad18 strain (AID 175); conditions: S. cerevisiae mlh1 rad18 strain growth inhibition, stronger effect = higher value
Outline: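 Read-out is yeast growth inhibition, calculated against vehicle-only controls. The compound was applied to a strain engineered with DNA damage repair alterations.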

[7] = at 5.0 µM (retest, dose inferred, filed as 0.5)
[8] = at 50.0 µM (retest, dose inferred, filed as 5.0)

| SMILES | growth inhibition [1, 7] | growth inhibition [1, 8] | growth inhibition ([1]; at 50.0 µM) | growth inhibition [2, 7] | growth inhibition [2, 8] | growth inhibition ([2]; at 50.0 µM) | growth inhibition [3, 7] | growth inhibition [3, 8] | growth inhibition ([3]; at 50.0 µM) | growth inhibition [4, 7] | growth inhibition [4, 8] | growth inhibition ([4]; at 50.0 µM) | growth inhibition [5, 7] | growth inhibition [5, 8] | growth inhibition ([5]; at 50.0 µM) | growth inhibition [6, 7] | growth inhibition [6, 8] | growth inhibition ([6]; at 50.0 µM) |
| --- | --- | --- | --- | --- | --- | --- | --- | --- | --- | --- | --- | --- | --- | --- | --- | --- | --- | --- |
| O=C1OC(CCl)CC12CC(CCl)OC2=O (stereo not given) | 1% | 2% | 93.7% (active) | -4% | 3% | 89.7% (active) | -1% | 1% | 94% (active) | -1% | 1% | 79.6% (active) | 0% | -3% | 96% (active) | -3% | 0% | 95.9% (active) |
| COc1ccc(COCCOCc2nc(C#N)c(N)o2)cc1 | 16% | 8% | 43.3% | 13% | 9% | 12.1% | 16% | 5% | -25.1% | 16% | 11% | -16.8% | 22% | 12% | -31.7% | 10% | 4% | -1.6% |
| CSc1nc(=Nc2ccccc2)sn1-c1ccccc1 | 10% | 98% (active) | 98.8% (active) | 26% | 98% (active) | 99.5% (active) | 27% | 98% (active) | 99.2% (active) | 27% | 97% (active) | 99.4% (active) | 41% | 98% (active) | 99.3% (active) | 15% | 98% (active) | 99% (active) |
| FC(F)(F)c1ccccc1NC(=S)SCc1ccc2c(c1)OCO2 | 7% | 95% (active) | 98.8% (active) | 8% | 98% (active) | 99% (active) | 1% | 97% (active) | 99% (active) | 2% | 96% (active) | 98% (active) | 3% | 95% (active) | 98.3% (active) | 1% | 96% (active) | 99% (active) |
| COC(=O)[C@]1(C)CCCC2(C)C3=C(CCC21)CC1(CC3)SCCS1 (stereo not given in full) | 12% | 92% (active) | 85.4% (active) | 41% | 94% (active) | 91.3% (active) | 29% | 93% (active) | 87.6% (active) | 46% | 96% (active) | 86.4% (active) | 56% | 95% (active) | 86.5% (active) | 18% | 95% (active) | 85.7% (active) |
| BrCC1(CBr)COC1 | 4% | 47% | 3.85% | 5% | 64% | 2.2% | 6% | 56% | 7.75% | -3% | 30% | -8.15% | 29% | 94% (active) | 87% (active) | 2% | 87% (active) | 9.45% |
| O=C(CC(=O)c1ccccc1)CC(=O)c1ccccc1Br | 1% | 94% (active) | 71.1% (active) | -1% | 93% (active) | 93.5% (active) | -17% | 93% (active) | 6.6% | -3% | 75% (active) | 85.5% (active) | -1% | 96% (active) | 68.7% | 1% | 96% (active) | 96.5% (active) |
| O=C1/C(=C/c2ccc([N+](=O)[O-])cc2)CNC/C1=C\c1ccc([N+](=O)[O-])cc1 | 74% (active) | 99% (active) | 77% (active) | 87% (active) | 99% (active) | 87.5% (active) | 93% (active) | 99% (active) | 85.5% (active) | 73% (active) | 97% (active) | 74% (active) | 90% (active) | 99% (active) | 83.8% (active) | 96% (active) | 99% (active) | 75.7% (active) |
| Cc1cccc(O)c(=O)c1 | 12% | 98% (active) | 99.3% (active) | -5% | 99% (active) | 99.5% (active) | 2% | 98% (active) | 99.5% (active) | 8% | 95% (active) | 99.5% (active) | 9% | 98% (active) | 99.4% (active) | 9% | 96% (active) | 99.5% (active) |
| CC(C)(C)c1c2c(c(C(C)(C)C)c3c1OCN(Cc1ccccc1)C3)OCN(Cc1ccccc1)C2 | 4% | 12% | 54.1% | 0% | -13% | 9.25% | -2% | -19% | 71.7% (active) | -15% | -38% | 17.6% | -5% | 18% | 11.7% | -10% | 1% | 41.5% |
| O=C(O)/C=C/c1c2ccccc2cc2ccccc12 | 41% | 96% (active) | 97.1% (active) | 16% | 98% (active) | 96.5% (active) | 27% | 97% (active) | 94.7% (active) | 9% | 96% (active) | 96.9% (active) | 71% (active) | 96% (active) | 97.3% (active) | 47% | 97% (active) | 97.5% (active) |
| COc1ccc(N=NN(C)C)cc1 | -13% | 65% | 97% (active) | 13% | 28% | 70.3% (active) | -7% | 35% | 83.7% (active) | -42% | 26% | 76.5% (active) | -12% | 50% | 72% (active) | 17% | 92% (active) | 94.6% (active) |
| COc1ccc(NCCN(C)C)c2c(=O)c3ccccc3sc12 | 13% | 53% | 90.4% (active) | 1% | 45% | 37.4% | -1% | 39% | 41.6% | -3% | 16% | -1.05% | -7% | 0% | 50.2% | -3% | 43% | 69.4% |
| Nc1nc(-c2ccccc2)cc(-c2ccccc2O)n1 | 7% | -1% | 40.8% | 0% | 15% | 20.5% | 12% | 19% | 62.6% | 13% | 9% | 69.2% | 9% | 23% | 26.1% | 8% | 11% | 67.7% |
| COC1OC(CBr)C(OC(c2ccccc2)(c2ccccc2)c2ccccc2)C(OC(c2ccccc2)(c2ccccc2)c2ccccc2)C1OC(c1ccccc1)(c1ccccc1)c1ccccc1 (stereo not given) | -11% | 11% | 98.8% (active) | -12% | -27% | 98.7% (active) | -11% | -9% | 98.5% (active) | -8% | 33% | 96.5% (active) | -2% | 25% | 97.7% (active) | -5% | 32% | 98% (active) |
| Oc1cccc2ccc(SSc3ccc4cccc(O)c4n3)nc12 | 99% (active) | 95% (active) | 92.2% (active) | 100% (active) | 95% (active) | 95.7% (active) | 94% (active) | 95% (active) | 93% (active) | 85% (active) | 87% (active) | 74.8% (active) | 96% (active) | 95% (active) | 90.5% (active) | 93% (active) | 93% (active) | 93.3% (active) |
| CC1(C(Cl)(Cl)Cl)C=CC(=NO)C=C1 (stereo not given) | 1% | 28% | 65.8% | 2% | 34% | 21.4% | 1% | 44% | 70.8% (active) | 3% | 26% | 30.1% | -4% | 29% | 18.7% | -4% | 34% | 54.1% |
| COc1ccc(NC(=O)/C(=C/c2ccccc2)C(C)=O)cc1 | 59% | 98% (active) | 98.1% (active) | 57% | 99% (active) | 98.2% (active) | 53% | 98% (active) | 98.5% (active) | 19% | 95% (active) | 97.5% (active) | 65% | 98% (active) | 98.1% (active) | 68% | 99% (active) | 98.1% (active) |
| O=C(c1ccc(Cl)cc1)C1N=NCC1c1ccccc1 (stereo not given) | 3% | 33% | -2.2% | 9% | 52% | 22.8% | 4% | 50% | 29.2% | 4% | 59% | 12.8% | 4% | 85% (active) | 87% (active) | -8% | 53% | 43% |
| Clc1ccccc1/C=C/c1ccccn1 | -8% | 4% | 41.2% | -6% | -16% | 30.7% | -8% | 1% | 74.7% (active) | -9% | -16% | 16.2% | -3% | 30% | 67.5% | -7% | -6% | 71.8% (active) |
